A selection: hits, their analogues and other compounds. The true share with any hit is near 8%.
Lassa entry inh – blocks Lassa virus binding to or entry into cells; AID 540256; Potency, µM (titrated, usually from 37.9 µM), without a hit: top-dose activity change, negative = inhibition, usual class: inhibitors; Lassa virus pseudotype entry inhibition, cell reporter; actives 1.2% (n = 300,000); calls by dose curve; tested in HEK293 cells; note: potency is the fitted concentration of half-maximal effect; % is set by controls: 0 for no effect and ±100 for the full control effect; nearly all actives have a fitted effect of over 50% in size
MARV entry inh – inhibitors of Marburg virus binding or cell entry; Marburg virus pseudotyped entry inhibition, cell reporter; actives 1.8% (n = 300,000); Potency, µM (doses to about 37.8 µM), without a hit: top-dose activity change, negative = inhibition, hits mostly inhibitors; calls by dose curve; tested in HEK293 cells; note: potency is the fitted concentration of half-maximal effect; % is set by controls: 0 for no effect and ±100 for the full control effect
HCMV antiviral – blocks human cytomegalovirus replication. activity change, negative = inhibition, % at 57.5 µM. HFF cells, HCMV-luciferase reporter, 72 h; hits give low values. actives 4.5% (n = 410,000). AID 1259415; in the data active = activity change below about -60%; inconclusive = no clear call, values can overlap the other calls; inactive = above about -39%; note: % is set by controls: 0 for no effect and ±100 for the full control effect
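Two compound doses tested in HFFs infected with HCMV-luciferase, MOI 1 PFU/cell, 72 h at 37C. Lysate luminescence read with OneGlo; data normalized against buffer-only and 10uM Salinomycin inhibitor controls.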
SARS PLpro yeast – blocks SARS-CoV papain-like protease in a yeast assay. S. cerevisiae expressing SARS-CoV PLpro, growth rescue. Potency, µM (doses to about 32.9 µM), for inactives: at the top dose activity, positive = growth rescue, hits mostly activators. AID 485353. actives 0.19% (n = 330,000); calls by dose curve; note: potency is the fitted concentration of half-maximal effect; 0% is about no effect; nearly all actives have a fitted effect of over 55% in size
FMDV inh – foot and mouth disease virus antiviral activity; FMDV antiviral cell-based qHTS; Potency, µM (top dose mostly 57.9 µM), inactives show at the top dose activity change, negative = inhibition, hits mostly inhibitors; actives 1.2% (n = 410,000); calls by dose curve; tested in HEK293T cells; note: read-out not given here; potency is the fitted concentration of half-maximal effect; % is set by controls: 0 for no effect and ±100 for the full control effect; nearly all actives have a fitted effect of over 45% in size
HCV inh – blocks hepatitis C virus. actives 3.4% (n = 340,000). Huh7.5.1 HCVcc-Cre infection, luciferase reporter, 44 h. Potency, µM (series often up to 41.8 µM), for the others: at the highest dose activity change, negative = inhibition, most hits filed as inhibitors; active = well fitted inhibition curve with a large enough effect; inconclusive = small, poorly fitted or top-dose-only effect, or another doubt; inactive = no such curve, though single readings can be large or run the other way; note: potency is the fitted concentration of half-maximal effect; % is set by controls: 0 for no effect and ±100 for the full control effect
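Whole-lifecycle infectious HCVcc-Cre system; cells 1,000/well, compound then virus (~0.5 moi) added 4 h after plating, 44 h culture. Luciferase read 15 sec following 15 min substrate incubation, room temp.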
Active calls of the source: *; ? = inconclusive; . = no result shown; + = active, no number; ! = not confirmed by another sample; [ ] = dose if it differs, or a comment.

SMILES	Lassa entry inh	MARV entry inh	HCMV antiviral	SARS PLpro yeast	FMDV inh	HCV inh
Cc1ccc(C(=O)Nc2c(C(=O)NCc3ccc(Cl)cc3)sc3nc(C)cc(C)c23)cc1	-18%[46.1 µM]	0%[46.1 µM]	?	.	-23%	.
O=C(NC(=S)Nc1ccccc1N1CCOCC1)c1cccs1	-1%	?	-72*	29%	?	-6%
Cn1cc(-c2cc3n(n2)CCC(=O)N3CC(=O)NCc2ccc(Cl)cc2)c2ccccc21	-8%[46.1 µM]	.	-2	.	-28%	.
COc1ccc(Cn2c(O)c(C=NCCN3CCOCC3)c(=O)[nH]c2=O)cc1	?	2%	-1	-7%	-1%	15%
O=C1N[C@@H](Cc2ccccc2)C(=O)N2[C@H]3Nc4ccccc4[C@@]3([C@]34C[C@H]5C(=O)N[C@@H](Cc6ccccc6)C(=O)N5[C@H]3Nc3ccccc34)C[C@@H]12	.	.	.	.	?	-24%
COc1ccc(NC(=O)C(NC(=O)/C=C\c2ccc3c(c2)OCO3)c2ccc(C)cc2)cc1 (centres undefined)	4%[46.1 µM]	7%[46.1 µM]	-15	.	12%	.
Cc1cccc(NS(=O)(=O)c2c(C(=O)N3CCCC3)c(C)n(C)c2C)c1	16%[46.1 µM]	9%[46.1 µM]	+	7%	29%	24%
C=CCC12C=C(OC)C(=O)C(C1=O)C(c1ccc(OC)cc1)C2C (centres undefined)	?	0%[14.2 µM]	.	.	.	.
COc1cc2c(-c3ccc4[nH]ccc4c3)c(-c3ccc(C#N)cc3)oc(=O)c2cc1OC	.	-1%	-25	-17%	-10%	11µM*
Cc1ccc(NC(=O)c2c(C)oc3ccc(O)c(CN(C)Cc4ccccc4)c23)c(C)c1	?	?	-67*	.	-23%	.
Cc1ccc(OCc2nc(-c3ccc(C(=O)N4CCN(c5cccc(C(F)(F)F)c5)CC4)cc3)oc2C)cc1	.	-4%[46.1 µM]	1	.	-24%	.
COc1ccc(C(=O)/C(C#N)=N/Nc2ccc([N+](=O)[O-])cc2)cc1	.	.	-114*	-1%	?	1.6µM*
Cc1ccc(NC(=O)C2CCN(C(=O)c3cnn(-c4ccccc4)c3-n3cccc3)CC2)cc1	-6%[46.1 µM]	?	-16	.	-1%	.
Cc1c(N2C(=O)/C(=C3\C(=O)N(CC(=O)O)c4ccccc43)SC2=S)c(=O)n(-c2ccccc2)n1C	.	.	45	1%	25µM*	15%
N#Cc1ccc(C(=O)Nc2cc(-c3ccc(F)cc3)nn2-c2ccccc2)cc1	.	.	1	-3%	-19%	?
Cc1ccc2c(CC(=O)N3CCOc4ccc(CN5C[C@@H](C)O[C@@H](C)C5)cc4C3)cc(=O)oc2c1	.	.	.	.	-6%	.
Cc1ccc(-n2nc(C(=O)Nc3ccc(F)cc3Cl)c(=O)n(C)c2=O)cc1	11%[46.1 µM]	.	11	.	-17%	.
Cc1ccc(C(=O)N2CCN(Cc3ccc4c(c3)OCO4)CC2)c(Cl)c1	-23%[46.1 µM]	?	-31	9%	?	11µM*
Cc1cccc(NC(=O)c2cc(-c3cc(C)cc(C)c3O)n[nH]2)c1	.	.	?	0%	-10%	11µM*
Cc1ccc(F)c(S(=O)(=O)NC(=O)C2(C)CCN2C(=O)c2ccc(C(F)(F)F)nc2C)c1 (centres undefined)	.	.	-87*	.	-12%	.
COc1ccc(Br)cc1/C=N/NS(=O)(=O)c1ccccc1	.	.	-87*	.	9%	.
Cc1ccc(S(=O)(=O)N(C)c2cc(S(=O)(=O)N3CCOCC3)c(C)cc2C)cc1	.	6%[46.1 µM]	-8	0%	-18%	-26%
CC(C)CCn1c(N)c(C(=O)OCC2CCCO2)c2nc3ccccc3nc21 (centres undefined)	?	?	-24	-9%	-16%	13µM*
O=C(Nc1ccc(Cl)cn1)c1cc2ccccc2o1	?	?	92	-19%	-28%	?
Cc1cc2nc(-c3ccc(SCC(=O)Nc4ccc(S(=O)(=O)N5CCCC5)cc4)nc3)[nH]c2cc1C	?	12µM*	6	10%	0%	?
SMILES	Lassa entry inh	MARV entry inh	HCMV antiviral	SARS PLpro yeast	FMDV inh	HCV inh
CC(=O)c1cccc(N(C(=O)Cn2nnc3ccccc32)C(C(=O)NCc2ccccc2)c2ccc(F)cc2)c1 (centres undefined)	?	?	-30	.	10%	.
COc1ccc([C@@]23Oc4cc(OC)cc(OC)c4[C@]2(O)[C@H](O)[C@H](C(=O)N(C)C)[C@H]3c2ccccc2)cc1	?	0.11µM*	-98*	.	?	.
COc1cccc(CNC(=O)Cc2c(C)c3c(cc(C)c4c(C)coc43)oc2=O)c1	11%[46.1 µM]	1%[46.1 µM]	-20	.	-3%	.
Cc1cc(C)cc(OCC(=O)OC/C(O)=C(\C#N)c2nc3ccccc3[nH]2)c1	-18%	?	-81*	1%	-11%	0%
Cc1cc(/C=C(/C#N)c2nc3ccccc3[nH]2)c(C)n1-c1cccc([N+](=O)[O-])c1	10µM*	?	-11	-10%	0%	?
NC1=NC(=Nc2ccccc2)c2ccccc21	13µM*	?	29	-3%	?	1%
COc1ccc2c(c1)CCc1cc(C(=O)N3CCN(c4ccc(N5CCOCC5)nn4)CC3)sc1-2	.	.	.	-11%	?	10µM*
Cc1ccc(C)c(NC(=O)CSc2nc(C)cs2)c1	.	.	-5	3%	-3%	13%
CCC(SC1=Nc2ccccc2C2=NC(CC(C)C)C(=O)N12)C(=O)Nc1ccc2c(c1)OCO2 (centres undefined)	16%	?	20	6%	33%	8.9µM*!
COc1ccc(C2=C(C)C(N3CCC(C(=O)Nc4cc(C)ccc4C)CC3)=NS2(=O)=O)cc1	-6%[46.1 µM]	.	6	.	-19%	.
O=S(=O)(c1ccc2nc(Nc3ccc(Br)cc3F)ccc2c1)N1CCCCC1	0%[46.1 µM]	.	-4	.	-9%	.
O=C(Nc1cc2c3c(c1)CC(=O)N3CCC2)c1ccc(F)cc1	16%	8%	29	1%	2%	4%
O=c1c2cccnc2n(Cc2ccccc2F)c(=O)n1Cc1ccc(F)cc1	.	-7%[46.1 µM]	0	.	-19%	.
ClCCN(CCCl)c1ccc(C2=NCCc3ccccc32)cc1	?	?	-74*	.	?	?
O=C(c1ccc(Cl)c(Cl)c1)c1cc(-c2ccccn2)c(N2CCOCC2)s1	-10%	?	-75*	-15%	-23%	1%
COC(=O)c1c(NC(=O)CN2CCC3(O)CCCCC3C2c2cc(OC)ccc2OC)sc(C)c1C (centres undefined)	7.9µM*	15µM*	-29	-36%	?	?
Cc1ccc(O)c(NC(=O)c2cccc(S(=O)(=O)N3CCCCC3)c2)c1	-14%	-16%[46.1 µM]	-25	-14%	-8%	11µM*
CCN1/C(=C/c2ccc3ccccc3[n+]2CC)C=Cc2ccccc21	5.6µM*	3.5µM*	-104*	-32%	?	4.5µM*
CC(C)CCn1c(-c2nonc2N)nc2ccccc21	-23%	?	?	-9%	-1%	11µM*
Cc1cccc2c(N3CCCC3)nc(CNS(=O)(=O)c3ccccc3Cl)nc12	.	.	.	.	-7%	.
c1ccc2c(Nc3nc(N4CCOCC4)c4ccccc4n3)cccc2c1	?	?	-32	-130%	28µM*	?
Cc1ccccc1OCC(=O)Nc1cc(S(=O)(=O)N2CCOCC2)ccc1N1CCCC1	.	.	0	2%	1%	?
O/N=C/c1cc(Br)ccc1OCc1ccccc1F	25%	-17%[46.1 µM]	42	.	3%	?

Screens (PubChem BioAssay)
